# This is a sample that favours compounds with a hit; in the whole collection about 19% have one here.
# HT1080NT lethal: qHTS for induction of synthetic lethality in tumor cells producing 2HG: qHTS for the HT-1080-NT fibrosarcoma cell line | AID 686970, 2013 | HT-1080-NT fibrosarcoma viability, CellTiter-Glo ATP luminescence, 48 h | hit rate 1.6% among 360,000 | Potency, µM (highest dose often 46.1 µM), for inactives: at the highest dose activity, negative = less viability, hits mostly cytotoxic;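 also: NT is the 2HG producing partner of a matched IDH1 knockdown line; potency is read from the fitted curve at half-maximal effect; 0% = DMSO-treated cells and -100% = media-only wells without cells; nearly all actives have a fitted effect of over 55% in size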
#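 Read-out is CellTiter-Glo luminescence after 10 minutes at room temperature, following 48 hours' compound treatment of HT-1080-NT cells (750 cells/well, RPMI, 5% FBS, 37 degrees C).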
# TDP1 cell noCPT: qHTS for Inhibitors of human tyrosyl-DNA phosphodiesterase 1 (TDP1): qHTS in cells in absence of CPT; DT40 Tdp1-/- hTDP1 cells, no CPT, ATP luminescence, 48 h; Potency, µM (highest dose often 46.2 µM), without a hit: at the top dose activity change, negative = growth inhibition, hits mostly inhibitors; hit rate 15% among 420,000; AID 686978, 2013; also: potency is read from the fitted curve at half-maximal effect; nearly all actives have a fitted effect of over 55% in size
#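 Readout: luminescence from CellTiter-Glo after 30 min in the dark at RT. Cells: DT40 Tdp1-/- with stable hTDP1, 400/well. Exposure: compounds alone, ≥48 hr, 37 °C.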
# IL-1B inflam inh: qHTS for Inhibitors of Inflammasome Signaling: IL-1-beta AlphaLISA Primary Screen. THP-1 LPS/ATP IL-1B secretion, AlphaLISA, 16 h; active compounds read low. activity change, % at 57.5 µM. hit rate 4.7% among 360,000; in the data active = activity change below about -50%; inconclusive = mostly about -30% to -49%
#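 THP-1 cells pretreated 1 hr with compounds (up to 57.5 uM final), then stimulated with LPS (250 ng/mL final) plus ATP (1.25 mM final); secreted IL-1B measured by AlphaLISA after 16 hr, decreased signal indicating inhibition.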
# HT1080 IDH1KD tx: qHTS for induction of synthetic lethality in tumor cells producing 2HG: qHTS for the HT-1080-IDH1KD cell line; Potency, µM (series often up to 46.1 µM), inactives show top-dose activity, negative = toxicity, usual class: cytotoxic; hit rate 2% among 360,000; HT-1080 IDH1 knockdown viability, ATP luminescence, 48 h;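 also: potency is read from the fitted curve at half-maximal effect; 0% = DMSO wells and -100% = cell-free medium wells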
#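 Using the IDH1-knockdown HT-1080 line run in the same batch and compound series as the NT line, viability after 48 h at 37 °C was determined by CellTiter-Glo luminescence and expressed as % activity.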
# DT40 TDP1 CPT: qHTS for Inhibitors of human tyrosyl-DNA phosphodiesterase 1 (TDP1): qHTS in cells in presence of CPT; chicken DT40 Tdp1-/-;hTDP1 cells + 20 nM CPT, ATP luminescence, 48 h; AID 686979, 2013; Potency, µM (top dose mostly 46.2 µM), for inactives: at the highest dose activity change, negative = growth inhibition, usual class: inhibitors; hit rate 12% among 420,000; also: potency is read from the fitted curve at half-maximal effect; nearly all actives have a fitted effect of over 55% in size
#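 Chicken DT40 Tdp1-/- cells stably complemented with human TDP1 were seeded at 400 cells/well in medium containing 20 nM camptothecin, exposed to pin-transferred compounds, and grown at 37 °C for at least 48 hr. Viability was read as ATP luminescence.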
# Active calls of the source: *; ? = inconclusive; . = no result shown; [ ] = dose if it differs, or a comment. Unless noted, calls follow the shape of the dose curve; as a rule, active = well fitted curve in the direction sought with a large enough effect; inconclusive = small, poorly fitted or top-dose-only effect, or another doubt; inactive = no such curve, though single readings can be large; an effect the other way counts as inactive or inconclusive. Unless noted, % is scaled to controls: 0 for no effect and ±100 for the full control effect.
SMILES,HT1080NT lethal,TDP1 cell noCPT,IL-1B inflam inh,HT1080 IDH1KD tx,DT40 TDP1 CPT
CC(C(=O)Nc1ccc(C#N)cc1)N(C)CC(=O)Nc1cccc(F)c1 (stereo not drawn),-2.9%,2.5%,-19.6,8.8%,-15.0%
CN(c1cccc2cccnc12)S(=O)(=O)c1ccccc1,6.0%,-3.6%,20.4,4.6%,15.7%
Cc1ccc(OCC(=O)N2CCN(c3nnc(-c4ccccc4)c4ccccc34)CC2)cc1,?,?,-72.8*,?,?
CC(C)(C)CC(C)(C)SSc1n[nH]c(=S)s1,17.6%,?,-72.7*,9.7%,?
Oc1ccc([C@@H]2CNCCc3c2cc(O)c(O)c3Cl)cc1,.,29.9µM*,.,.,?
COc1ccc(CC(=O)Oc2ccc(C)cc2Br)cc1OC,2.1%,0.7%,-3.9,0.4%,-18.4%
CCCCNCCOCCOc1ccccc1-c1ccccc1,-21.9%,29.1µM*,?,-18.0%,23.1µM*
COc1ccc(CN(C)CC(=O)Nc2ccccc2C(F)(F)F)c(OC)c1,0.2%,-28.7%,3.8,-1.9%,7.5%
O=C(CN(Cc1ccco1)Cc1ccco1)Nc1cc(S(=O)(=O)N2CCCCC2)ccc1Cl,-7.4%,11.6µM*,-25.8,?,13µM*
COCCN1CCN(C(=O)c2cnn(-c3ncc4c(n3)-c3ccc(OC)cc3CC4)c2C2CC2)CC1,.,-16.6%,.,.,6.5%[9.04 µM]
Cc1ccc(S(=O)(=O)N2C[C@H]3C(=O)C[C@@H](c4ccccc4)N(S(=O)(=O)c4ccccc4C)[C@H]3C[C@H]2c2ccccc2)cc1,18.8%,?,5.7,6.5%,?
O=C(COc1ccc(Br)cc1Br)NC1CCCC1,?,?,-22.0,-13.6%,4.11µM*
Cc1nc(-c2ccc(NC(=O)c3ccccc3)cc2)cs1,?,?,0.0,?,18.4µM*
O=C(CSc1nc2ccccc2[nH]1)Nc1cccc(S(=O)(=O)N2CCOCC2)c1,-7.3%,?,?,1.0%,?
CC1(C)CCC[C@]2(C)[C@H]3Cc4cc(O)ccc4O[C@]3(C)CC[C@@H]12,?,?,38.0,?,18.4µM*
COc1cccc(C2(CC(=O)N3CCC(c4nc5ccc(F)cc5[nH]4)CC3)CC(=O)N(C)C2=O)c1 (stereo not drawn),.,-8.6%,.,.,-1.5%
Cc1noc(C)c1S(=O)(=O)Nc1ccccc1Oc1ccccc1,-1.8%,?,-3.6,-5.5%,-2.9%
COc1cc(OC)c2c(-c3cccc(-c4ccc(C(F)(F)F)cc4)c3)cc(=O)oc2c1,7.0%,2.59µM*,115.4,2.6%,4.61µM*
CC1CN(S(=O)(=O)c2cccc(C(=O)Nc3ccccc3N3CCCC3)c2)CC(C)O1 (stereo not drawn),-12.2%,11.6µM*,-1.6,-9.7%,?
CC(C)CCn1c(SCC(=O)N2CC(=O)Nc3ccccc32)nc2scc(-c3cccs3)c2c1=O,3.2%,?,2.3,2.8%,-3.7%
Cc1cc(C)cc(C(=O)N[C@@H](C)C(=O)N2CCC3(CC2)NCCc2[nH]cnc23)c1,17.4%,18.2%,-13.1,12.1%,-16.4%
COc1ccccc1C(=O)NC(CCSC)C(=O)NNC(=O)c1ccccc1O (stereo not drawn),-26.5%,29.1µM*,71.7,?,?
O=C(c1ccccc1)c1ccc2nc(-c3ccc(NC(=O)c4ccccc4Br)cc3)[nH]c2c1,?,?,-6.2,-9.3%,?

# Compound activity: PubChem, National Center for Advancing Translational Sciences (NCATS)
